The full ranking holds about 16,000 sequences; the median of “rpm ratio (pull-down/input)” is about 0.5, and the highest 2% start at about 5.5. This is one part of a sample in which the highest values are shown more often than they occur.
target: T1, MBP-FoxP3dN (Mus musculus, UniProt Q99JB6 188-423); test: PD-seq (MBP pull-down with sequencing); 20 mM Tris-HCl pH 7.5, 100 mM NaCl, 1.5 mM MgCl2, 0.4 uM protein, 0.1 uM dsDNA library, 30 min, room temperature, amylose pull-down; high values mean tight binding; conditions: protein: recombinant; tags: His6-MBP; chain copies: 2; dsDNA, one strand shown
T1 sequence: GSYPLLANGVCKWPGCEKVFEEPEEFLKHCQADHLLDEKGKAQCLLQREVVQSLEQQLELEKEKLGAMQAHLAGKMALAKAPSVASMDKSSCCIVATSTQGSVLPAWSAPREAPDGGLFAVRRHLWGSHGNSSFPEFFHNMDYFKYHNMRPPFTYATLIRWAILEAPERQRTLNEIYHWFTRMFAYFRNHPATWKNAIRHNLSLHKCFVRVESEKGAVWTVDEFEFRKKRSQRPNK
How it was run: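 Amylose resin was used to capture complexes formed during 30 min at room temperature in Tris pH 7.5 buffer with NaCl and MgCl2 between 0.4 µM His6-MBP-tagged mouse FoxP3 or FoxP1 fragment lacking the N-terminus, expressed in E. coli, and 0.1 µM Klenow-filled double-stranded degenerate DNA library. After three washes, the DNA was released with proteinase K, barcoded by PCR and sequenced on Illumina. Binding is pooled-replicate reads-per-million enrichment, pull-down over input.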

Q: For “GATGATTGTTCTCCCAGCTGATGAATTGCATCGGTCGAGTAAACAAATTTTCCTAATCTTTCTGTTCAAGCGCCATCTAC”, which binding signal is on record?
A: The binding signal was 1.43 RPM ratio (pull-down/input).

Q: “GATGATTGTTCTCCCAGCTGATGAATTTTGCCTGTCGAGTAAACAAATTTTCCTAATCTTTCTGTTCAAGCGCCATCTAC” was tested. Which binding signal did it give?
A: Its binding signal is 5.62 RPM ratio (pull-down/input).

Q: How did the binding signal turn out when “GATGATTGTTCTCCCAGCTGATGAATTCGCATTGTCGAGTAAACAAATTTTCCTAATCTTTCTGTTCAAGCGCCATCTAC” was run?
A: Its binding signal is 3.91 RPM ratio (pull-down/input).

Q: “GATGATTGTTCTCCCAGCTGATGAATTGTATTTGTCGAGTAAACAAATTTTCCTAATCTTTCTGTTCAAGCGCCATCTAC” was tested. Which binding signal did it give?
A: Its binding signal is 6.43 RPM ratio (pull-down/input).

Q: For “GATGATTGTTCTCCCAGCTGATGAATTCAGCGCCTCGAGTAAACAAATTTTCCTAATCTTTCTGTTCAAGCGCCATCTAC”, which binding signal is on record?
A: The binding signal was 1.17 RPM ratio (pull-down/input).

Q: Which binding signal does the source give for “GATGATTGTTCTCCCAGCTGATGAATTACGGCCATCGAGTAAACAAATTTTCCTAATCTTTCTGTTCAAGCGCCATCTAC” here?
A: The binding signal was 1.15 RPM ratio (pull-down/input).

Q: Which binding signal does the source give for “GATGATTGTTCTCCCAGCTGATGAATTTGGCGACTCGAGTAAACAAATTTTCCTAATCTTTCTGTTCAAGCGCCATCTAC” here?
A: Its binding signal is 1.79 RPM ratio (pull-down/input).

Q: How did the binding signal turn out when “GATGATTGTTCTCCCAGCTGATGAATTTGTTATGTCGAGTAAACAAATTTTCCTAATCTTTCTGTTCAAGCGCCATCTAC” was run?
A: The binding signal was 6.84 RPM ratio (pull-down/input).

Q: “GATGATTGTTCTCCCAGCTGATGAATTACGTACATCGAGTAAACAAATTTTCCTAATCTTTCTGTTCAAGCGCCATCTAC” was tested. Which binding signal did it give?
A: Its binding signal is 0.647 RPM ratio (pull-down/input).

Q: With “GATGATTGTTCTCCCAGCTGATGAATTTCTTTGCTCGAGTAAACAAATTTTCCTAATCTTTCTGTTCAAGCGCCATCTAC” as the sequence, how does the binding signal read?
A: Its binding signal is 1.5 RPM ratio (pull-down/input).

Q: For “GATGATTGTTCTCCCAGCTGATGAATTTTTAGGATCGAGTAAACAAATTTTCCTAATCTTTCTGTTCAAGCGCCATCTAC”, which binding signal is on record?
A: Its binding signal is 0.222 RPM ratio (pull-down/input).

Q: Which binding signal does the source give for “GATGATTGTTCTCCCAGCTGATGAATTGTTTTTATCGAGTAAACAAATTTTCCTAATCTTTCTGTTCAAGCGCCATCTAC” here?
A: Its binding signal is 3.74 RPM ratio (pull-down/input).

Q: With “GATGATTGTTCTCCCAGCTGATGAATTCACTTGTTCGAGTAAACAAATTTTCCTAATCTTTCTGTTCAAGCGCCATCTAC” as the sequence, how does the binding signal read?
A: Its binding signal is 1.02 RPM ratio (pull-down/input).

Q: How did the binding signal turn out when “GATGATTGTTCTCCCAGCTGATGAATTTCGCAGCTCGAGTAAACAAATTTTCCTAATCTTTCTGTTCAAGCGCCATCTAC” was run?
A: The binding signal was 2.01 RPM ratio (pull-down/input).

Q: How did the binding signal turn out when “GATGATTGTTCTCCCAGCTGATGAATTGCTAACTTCGAGTAAACAAATTTTCCTAATCTTTCTGTTCAAGCGCCATCTAC” was run?
A: The binding signal was 0.723 RPM ratio (pull-down/input).

Q: With “GATGATTGTTCTCCCAGCTGATGAATTATCAGCCTCGAGTAAACAAATTTTCCTAATCTTTCTGTTCAAGCGCCATCTAC” as the sequence, how does the binding signal read?
A: Its binding signal is 0.468 RPM ratio (pull-down/input).

Q: For “GATGATTGTTCTCCCAGCTGATGAATTGCGCATGTCGAGTAAACAAATTTTCCTAATCTTTCTGTTCAAGCGCCATCTAC”, which binding signal is on record?
A: Its binding signal is 6.5 RPM ratio (pull-down/input).

Q: With “GATGATTGTTCTCCCAGCTGATGAATTCTTTTTGTCGAGTAAACAAATTTTCCTAATCTTTCTGTTCAAGCGCCATCTAC” as the sequence, how does the binding signal read?
A: The binding signal was 0.437 RPM ratio (pull-down/input).

Q: “GATGATTGTTCTCCCAGCTGATGAATTTTACGATTCGAGTAAACAAATTTTCCTAATCTTTCTGTTCAAGCGCCATCTAC” was tested. Which binding signal did it give?
A: The binding signal was 0.308 RPM ratio (pull-down/input).

Q: “GATGATTGTTCTCCCAGCTGATGAATTCTTGACCTCGAGTAAACAAATTTTCCTAATCTTTCTGTTCAAGCGCCATCTAC” was tested. Which binding signal did it give?
A: The binding signal was 0.216 RPM ratio (pull-down/input).

Q: For “GATGATTGTTCTCCCAGCTGATGAATTTTGCATTTCGAGTAAACAAATTTTCCTAATCTTTCTGTTCAAGCGCCATCTAC”, which binding signal is on record?
A: The binding signal was 6.44 RPM ratio (pull-down/input).

Q: Which binding signal does the source give for “GATGATTGTTCTCCCAGCTGATGAATTTCCTCCCTCGAGTAAACAAATTTTCCTAATCTTTCTGTTCAAGCGCCATCTAC” here?
A: Its binding signal is 0.223 RPM ratio (pull-down/input).

Q: Which binding signal does the source give for “GATGATTGTTCTCCCAGCTGATGAATTGCCCCCTTCGAGTAAACAAATTTTCCTAATCTTTCTGTTCAAGCGCCATCTAC” here?
A: The binding signal was 0.413 RPM ratio (pull-down/input).

Q: With “GATGATTGTTCTCCCAGCTGATGAATTGTATGTATCGAGTAAACAAATTTTCCTAATCTTTCTGTTCAAGCGCCATCTAC” as the sequence, how does the binding signal read?
A: The binding signal was 4.55 RPM ratio (pull-down/input).

Q: For “GATGATTGTTCTCCCAGCTGATGAATTTCGTCCCTCGAGTAAACAAATTTTCCTAATCTTTCTGTTCAAGCGCCATCTAC”, which binding signal is on record?
A: Its binding signal is 0.799 RPM ratio (pull-down/input).

Q: With “GATGATTGTTCTCCCAGCTGATGAATTCTCTGTATCGAGTAAACAAATTTTCCTAATCTTTCTGTTCAAGCGCCATCTAC” as the sequence, how does the binding signal read?
A: Its binding signal is 0.441 RPM ratio (pull-down/input).

Q: “GATGATTGTTCTCCCAGCTGATGAATTCTGTATCTCGAGTAAACAAATTTTCCTAATCTTTCTGTTCAAGCGCCATCTAC” was tested. Which binding signal did it give?
A: Its binding signal is 4.93 RPM ratio (pull-down/input).

Q: Which binding signal does the source give for “GATGATTGTTCTCCCAGCTGATGAATTGTGTATCTCGAGTAAACAAATTTTCCTAATCTTTCTGTTCAAGCGCCATCTAC” here?
A: The binding signal was 6.36 RPM ratio (pull-down/input).

Q: For “GATGATTGTTCTCCCAGCTGATGAATTTGGTGCATCGAGTAAACAAATTTTCCTAATCTTTCTGTTCAAGCGCCATCTAC”, which binding signal is on record?
A: The binding signal was 1.86 RPM ratio (pull-down/input).

Q: “GATGATTGTTCTCCCAGCTGATGAATTAGTCTGATCGAGTAAACAAATTTTCCTAATCTTTCTGTTCAAGCGCCATCTAC” was tested. Which binding signal did it give?
A: The binding signal was 0.373 RPM ratio (pull-down/input).

Q: “GATGATTGTTCTCCCAGCTGATGAATTGAATAGATCGAGTAAACAAATTTTCCTAATCTTTCTGTTCAAGCGCCATCTAC” was tested. Which binding signal did it give?
A: Its binding signal is 0.257 RPM ratio (pull-down/input).

Q: For “GATGATTGTTCTCCCAGCTGATGAATTTATTGGTTCGAGTAAACAAATTTTCCTAATCTTTCTGTTCAAGCGCCATCTAC”, which binding signal is on record?
A: Its binding signal is 5.89 RPM ratio (pull-down/input).

Q: For “GATGATTGTTCTCCCAGCTGATGAATTTTATTGTTCGAGTAAACAAATTTTCCTAATCTTTCTGTTCAAGCGCCATCTAC”, which binding signal is on record?
A: Its binding signal is 6.02 RPM ratio (pull-down/input).

From article PMC12820563, “FoxP3 forms a head-to-head dimer in vivo and stabilizes its multimerization on adjacent microsatellites”
